From PubChem
Compounds with a hit are over-represented: about 6.8% of the library has one in this group of screens.
Pf Dd2 inh: P. falciparum Dd2 growth inhibition. SYBR Green, 72 h; active compounds read low. actives 2.3% (n = 94,000). activity change, % at 10 µM; in the data active means activity change below about -80%
C diff HTS: C. difficile growth inhibition; Clostridium difficile clinical isolate growth, OD600, 24 h; active compounds read low; growth activity, negative = inhibition, % at 16 µg/mL (by protocol); actives 0.25% (n = 86,000);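 active means mean growth activity at or below -80% and every replicate also at or below -80%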;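 further: 0% = DMSO wells and -100% = levofloxacin 16 µg/mL wells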
Tcruzi prolif: inhibitors of T. cruzi proliferation. actives 5.9% (n = 77,000). inhibition, % at 8.34 µM. T. cruzi beta-gal in NIH3T3, GalScreen luminescence, 90 h. AID 624255;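 active means mean inhibition above about 93%, with at least 55% of replicates each passing it, limit read from the data, passing the limit was not always enough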
An asterisk follows results filed as active; ! = not active in a repeat.

For C[C@@H]1CCCCO[C@@H](CN(C)C(=O)Nc2ccc(F)cc2)[C@H](C)CN([C@@H](C)CO)C(=O)c2cc(NC(=O)Nc3ccccc3)ccc2O1 the results were Pf Dd2 inh 20, C diff HTS -2 and Tcruzi prolif 104.
N#C[C@@H]1[C@H](c2ccc(-c3cccc(F)c3)cc2)[C@@H](CO)N1C(=O)NC1CCCC1 was read as Pf Dd2 inh -87*, C diff HTS 11 and Tcruzi prolif 78.
`C[C@H]1CN([C@@H](C)CO)S(=O)(=O)c2ccc(C#Cc3ccccn3)cc2O[C@@H]1CN(C)C` gave Pf Dd2 inh 13 and C diff HTS -2.
Screening C[C@@H]1CCCCO[C@@H](CN(C)S(=O)(=O)c2ccc(Cl)cc2)[C@H](C)CN([C@H](C)CO)C(=O)c2cc(NS(=O)(=O)c3ccc(F)cc3)ccc2O1 returned Pf Dd2 inh -60, C diff HTS 6 and Tcruzi prolif 61.
For COc1cccc(NC(=O)N(C)C[C@@H]2Oc3cc(-c4ccccc4OC)ccc3S(=O)(=O)N([C@H](C)CO)C[C@H]2C)c1 the results were Pf Dd2 inh -18 and C diff HTS -7.
For COc1ccc2c3c(n(C)c2c1)[C@H](CO)N(C(=O)C1CCC1)CC31CCN(Cc2cccc(F)c2)CC1 the results were Pf Dd2 inh -84* and C diff HTS -7.
`C[C@@H]1CN([C@H](C)CO)C(=O)c2cc(NS(=O)(=O)c3cccs3)ccc2O[C@H]1CN(C)Cc1ccc(C(=O)O)cc1` gave Pf Dd2 inh 23, C diff HTS 1 and Tcruzi prolif -12.
COc1ccc(C#Cc2ccc3c(c2)[C@H]2[C@H](CCN2Cc2nccs2)[C@H](CO)N3)cc1 was read as Pf Dd2 inh -85* and C diff HTS 30.
For C[C@@H]1CN([C@@H](C)CO)C(=O)c2cccc(NC(=O)c3nc4ccccc4s3)c2O[C@@H]1CN(C)Cc1ccc(C(=O)Nc2ccccc2N)cc1 the results were Pf Dd2 inh -91* and Tcruzi prolif 93.
C[C@H](O)C#Cc1ccc([C@H]2[C@H](CO)N3CCCCN(S(=O)(=O)Cc4ccccc4)C[C@@H]23)cc1 was read as Pf Dd2 inh -23, C diff HTS 3 and Tcruzi prolif 58.
Screening COc1ccccc1-c1ccc2c(c1)O[C@@H](CN(C)C(=O)c1ccncc1)[C@H](C)CN([C@@H](C)CO)S2(=O)=O returned Pf Dd2 inh -8, C diff HTS 1 and Tcruzi prolif 62.
`CCCNC(=O)C[C@@H]1CC[C@H]2[C@H](COc3ccc(NC(=O)NCCC)cc3C(=O)N2C)O1` gave Pf Dd2 inh 28 and C diff HTS 1.
`COc1cccc(-c2cnc3c(c2)C(=O)N([C@H](C)CO)C[C@H](C)[C@H](CN(C)C(=O)CN(C)C)O3)c1` gave Pf Dd2 inh 25, C diff HTS -3 and Tcruzi prolif 55.
C[C@@H]1CN([C@H](C)CO)S(=O)(=O)c2ccc(C#Cc3ccccn3)cc2O[C@H]1CN(C)C was read as Pf Dd2 inh 28 and C diff HTS 5.
For O=C(C[C@H]1CC[C@H]2[C@@H](COC[C@H](O)CN2Cc2ccccc2F)O1)N[C@@H]1CCN(Cc2ccccc2)C1 the results were Pf Dd2 inh -52 and Tcruzi prolif 90.
`C[C@@H]1CN([C@H](C)CO)C(=O)c2cc(NC(=O)Cc3ccccc3)ccc2O[C@@H](C)CCCCO[C@H]1CN(C)Cc1ccc(Cl)c(Cl)c1` gave Pf Dd2 inh -84*, C diff HTS 1 and Tcruzi prolif 91.
COc1ccc(NC(=O)Nc2ccc3c(c2)C(=O)N([C@@H](C)CO)C[C@H](C)[C@@H](CN(C)Cc2ccc(C(F)(F)F)cc2)OCCCC[C@@H](C)O3)cc1 was read as Pf Dd2 inh -91*, C diff HTS 5 and Tcruzi prolif 66.
C[C@H](CO)N1C[C@H](C)[C@@H](CN(C)S(=O)(=O)c2cccs2)Oc2ccc(NC(=O)C3CCCCC3)cc2CC1=O was read as Pf Dd2 inh -24, C diff HTS 10 and Tcruzi prolif 72.
Screening CCCN(C)C[C@@H]1Oc2ncc(C#Cc3ccc(OC)c(OC)c3)cc2C(=O)N([C@H](C)CO)C[C@@H]1C returned Pf Dd2 inh -82*, C diff HTS 8 and Tcruzi prolif 24.
Screening Cc1ccc(S(=O)(=O)Nc2ccc3c(c2)CC(=O)N([C@@H](C)CO)C[C@@H](C)[C@H](CN(C)Cc2ccc(C(=O)Nc4ccccc4N)cc2)O3)cc1 returned Pf Dd2 inh -76, C diff HTS 5 and Tcruzi prolif 41.
COc1ccc2c3c(n(C)c2c1)[C@@H](CO)N(C(=O)C1CC1)CC31CCN(C)CC1 was read as Pf Dd2 inh 8 and C diff HTS 4.
Screening C[C@@H]1CN([C@@H](C)CO)C(=O)c2cccc(NC(=O)Nc3ccc(C(F)(F)F)cc3)c2O[C@@H]1CN(C)S(=O)(=O)c1ccc(Cl)cc1 returned Pf Dd2 inh -67 and Tcruzi prolif 107*.
For CCC(=O)N1CC2(C1)[C@@H](c1ccc(-c3cccc(OC)c3)cc1)[C@@H](CO)N2C(C)=O the results were Pf Dd2 inh -90* and C diff HTS -4.
`COCc1cn([C@@H]2C[C@@H]3O[C@@H](CO)CC[C@@H]3O[C@@H]2CCc2ccc(-c3ccc(OC)cc3)cc2)nn1` gave Pf Dd2 inh -84* and C diff HTS -8.
Screening Cc1ccccc1-c1ccc2c(c1)O[C@@H](CN(C)C(=O)C1CC1)[C@@H](C)CN([C@H](C)CO)S2(=O)=O returned Pf Dd2 inh -21 and C diff HTS 5.
For COc1cccc(-c2ccc3c(c2)O[C@H](CN(C)C(=O)C2CC2)[C@H](C)CN([C@H](C)CO)S3(=O)=O)c1 the results were Pf Dd2 inh 7 and Tcruzi prolif 80.
C[C@H]1CN([C@@H](C)CO)C(=O)c2ccccc2-c2ccccc2CO[C@H]1CN(C)S(=O)(=O)c1ccc(Cl)cc1 was read as Pf Dd2 inh -83*, C diff HTS -5 and Tcruzi prolif 51.
For C[C@@H]1CN([C@@H](C)CO)C(=O)c2cc(NC(=O)C3CCCCC3)ccc2O[C@@H](C)CCCCO[C@@H]1CN(C)S(=O)(=O)c1ccc(F)cc1 the results were Pf Dd2 inh -82*, C diff HTS -1 and Tcruzi prolif 36.
Screening CO[C@@H]1CN(C)C(=O)c2cc(NC(=O)c3ccc(-c4ccccc4)cc3)ccc2OC[C@H](C)NC[C@@H]1C returned Pf Dd2 inh -76.
C[C@H](CO)N1C[C@H](C)[C@@H](CN(C)Cc2ccccc2)Oc2cc(C#C[C@@H](C)O)ccc2S1(=O)=O was read as Pf Dd2 inh -28, C diff HTS -6 and Tcruzi prolif 34.
O=S(=O)(N[C@H]1CC[C@@H](CCn2cc(-c3ccccn3)nn2)O[C@@H]1CO)c1cccc(F)c1 was read as Pf Dd2 inh -11, C diff HTS 1 and Tcruzi prolif 32.
